PubChem BioAssay (NCATS)
Records with an inconclusive call do not appear. Where a call stands in place of a potency, no number is given. The source made the active and inactive calls. The call rests on the fitted dose curve; in most records, active means well fitted curve in the direction sought with a large enough effect; inconclusive means small, poorly fitted or top-dose-only effect, or another doubt; inactive means no such curve, though single readings can be large; an effect the other way counts as inactive or inconclusive.

Assays:
[1] = qHTS of pediatric cancer cell lines to identify multiple opportunities for drug repurposing: Primary screen for Rh30 cells (AID 1347107); details: Rh30 rhabdomyosarcoma viability, CellTiter-Glo luminescence, 48 h; series mostly up to 46 µM; further: nearly all actives have a fitted effect of over 75% in size
Procedure, shortened: (§1)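 Viability after 48 h compound treatment at 37C, 500-1,000 cells/well, read as ATP luminescence with CellTiter-Glo. Primary screens used 11-point (MIPE, 0.78 nM-46 µM) or 8-point (NPC, 0.59 nM-46 µM) final concentrations; follow-up screens used 11-point dilutions.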

[2] = qHTS of pediatric cancer cell lines to identify multiple opportunities for drug repurposing: Primary screen for Rh41 cells (AID 1347108); details: Rh41 rhabdomyosarcoma viability, CellTiter-Glo luminescence, 48 h; series mostly up to 46 µM;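 further: luminescence drop marks cytotoxic hits; nearly all actives have a fitted effect of over 70% in size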
Procedure, shortened: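 Readout: CellTiter-Glo luminescence, 48 h treatment. Controls DMSO (neutral) and bortezomib 2.3 µM final (positive). Potency and efficacy taken from primary-screen concentration-response curves.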

[3] = qHTS of pediatric cancer cell lines to identify multiple opportunities for drug repurposing: Confirmatory screen for NB1643 cells (AID 1347109); details: NB1643 neuroblastoma cell viability; series mostly up to 45.9 µM; further: nearly all actives have a fitted effect of over 45% in size
Procedure, shortened: as §1

[4] = qHTS of pediatric cancer cell lines to identify multiple opportunities for drug repurposing: Confirmatory screen for A673 cells (AID 1347110); details: A673 Ewing sarcoma cell viability; series mostly up to 45.9 µM;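 further: cells exposed to compound for 48 h before the viability read; nearly all actives have a fitted effect of over 65% in size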
Procedure, shortened: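 A673 cells seeded at 500-1,000 cells/well, rested 5 h, then dosed; primary MIPE 11-point (0.78 nM to 46 µM), NPC (0.59 nM to 46 µM); confirmatory 11-point. CellTiter-Glo luminescence after 48 h.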

[5] = qHTS of pediatric cancer cell lines to identify multiple opportunities for drug repurposing: Confirmatory screen for LAN-5 cells (AID 1347113); details: LAN-5 neuroblastoma cell viability; series mostly up to 45.9 µM; further: nearly all actives have a fitted effect of over 65% in size
Procedure, shortened: as §1

[6] = qHTS of pediatric cancer cell lines to identify multiple opportunities for drug repurposing: Confirmatory screen for DAOY cells (AID 1347114); details: DAOY medulloblastoma cells viability, cytotoxicity qHTS; series mostly up to 45.9 µM; further: nearly all actives have a fitted effect of over 65% in size
Procedure, shortened: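 Viability measured as metabolically active cells via CellTiter-Glo luminescence following 48 hours of compound exposure, 11-point dilutions in confirmatory testing. 500-1,000 cells/well plated 5 hours before dosing; controls were DMSO and 2.3 µM bortezomib.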

[7] = qHTS of pediatric cancer cell lines to identify multiple opportunities for drug repurposing: Confirmatory screen for NB-EBc1 cells (AID 1347115); details: NB-EBc1 neuroblastoma cells, viability (cytotoxicity); series mostly up to 45.9 µM;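 further: cells exposed to compound for 48 h before the viability read; nearly all actives have a fitted effect of over 45% in size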
Procedure, shortened: as §1

Which Potency [1] does the source give for CCN(CC)CCNC(=O)c1cc(Br)c(N)cc1OC here?
The Potency was “inactive”.

And the Potency [2]?
The Potency was “inactive”.

Which results are given for CN(C)CCOC(c1ccc(Cl)cc1)c1ccccn1 (centres undefined)?
Potency [1]: inactive; Potency [2]: inactive

For O=C(O)C(Cc1cc(I)c(O)c(I)c1)c1ccccc1 (centres undefined), which Potency [1] is on record?
The Potency was “inactive”.

What about the Potency [2] of the same compound?
Its Potency is “inactive”.

For O=C1C(O)=C(O)C(=O)C(O)=C1O, which Potency [1] is on record?
Its Potency is “inactive”.

And the Potency [2]?
The Potency was “inactive”.

With O=C(CCN1CCN2CCCC2C1)N1c2ccccc2Sc2ccc(Cl)cc21 (centres undefined) as the compound, how does the Potency [1] read?
The Potency was “inactive”.

What about the Potency [2] of the same compound?
The Potency was “inactive”.

With CCNC(=O)NCc1cccc(Cl)c1 as the compound, how does the Potency [1] read?
Its Potency is “inactive”.

And the Potency [2]?
The Potency was “inactive”.

Which Potency [1] does the source give for COP(=O)(OC)OC(c1ccc(Cl)cc1)P(=O)(OC)OC (centres undefined) here?
Its Potency is “inactive”.

What about the Potency [2] of the same compound?
The Potency was “inactive”.

With O=C1C(=O)c2ccccc2C(O)=C1C1CCC(c2ccc(Cl)cc2)CC1 (centres undefined) as the compound, how does the Potency [1] read?
The Potency was “inactive”.

And the Potency [2]?
The Potency was “inactive”.

For C[C@@H](O)[C@H]1C(=O)N2C(C(=O)O)=C(S[C@@H]3CN[C@H](CNS(N)(=O)=O)C3)[C@H](C)[C@H]12, which Potency [1] is on record?
The Potency was “inactive”.

What about the Potency [2] of the same compound?
The Potency was “inactive”.

Which results are given for Cc1nc(-c2ccc(Cl)cc2)oc1COC(C)(C)C(=O)O?
Potency [1]: inactive; Potency [2]: inactive

Which results are given for O=C(O)c1ccc(S(=O)(=O)N(Cl)Cl)cc1?
Potency [1]: inactive; Potency [2]: inactive

With Cn1c(=O)c2[nH]c(Br)nc2n(C)c1=O as the compound, how does the Potency [1] read?
The Potency was “inactive”.

And the Potency [2]?
Its Potency is “inactive”.

For CNCCc1ccccn1, which Potency [1] is on record?
The Potency was “inactive”.

And the Potency [2]?
The Potency was “inactive”.

Which Potency [1] does the source give for CC(CNC1CCCCC1)OC(=O)c1ccccc1 (centres undefined) here?
The Potency was “inactive”.

And the Potency [2]?
The Potency was “inactive”.

For O=C(O)CCC(=O)Nc1ccc(S(=O)(=O)Nc2nccs2)cc1, which Potency [1] is on record?
The Potency was “inactive”.

And the Potency [2]?
Its Potency is “inactive”.

Which Potency [1] does the source give for CC(=O)OC[C@H]1O[C@@H](n2ncc(=O)[nH]c2=O)[C@H](OC(C)=O)[C@@H]1OC(C)=O here?
Its Potency is “inactive”.

And the Potency [2]?
The Potency was “inactive”.

For CCCCCCCCCCCCSCCOCCO, which Potency [1] is on record?
The Potency was “inactive”.

And the Potency [2]?
The Potency was “inactive”.

With Cc1ncc(CO)c(C=O)c1O as the compound, how does the Potency [1] read?
Its Potency is “inactive”.

And the Potency [2]?
Its Potency is “inactive”.

For COc1ccc(-c2cc(C(F)F)nn2-c2ccc(S(N)(=O)=O)cc2)cc1F, which Potency [1] is on record?
The Potency was “inactive”.

And the Potency [2]?
The Potency was “inactive”.

Which Potency [1] does the source give for Clc1cccc(C(c2ccc3nc[nH]c3c2)n2ccnc2)c1 (centres undefined) here?
Its Potency is “inactive”.

What about the Potency [2] of the same compound?
The Potency was “inactive”.

What does the source list for CC(C)[C@@H]1CC[C@@H](C)CC1=O?
Potency [1]: inactive; Potency [2]: inactive

Which Potency [1] does the source give for CN(C)CCN1C(=O)c2ccccc2N(C)c2ccccc21 here?
Its Potency is “inactive”.

What about the Potency [2] of the same compound?
The Potency was “inactive”.

With NC(=O)c1ccccc1O as the compound, how does the Potency [1] read?
Its Potency is “inactive”.

And the Potency [2]?
Its Potency is “inactive”.

For CCCCNc1ccc(C(=O)OCCOCCOCCOCCOCCOCCOCCOCCOCCOC)cc1, which Potency [1] is on record?
Its Potency is “inactive”.

And the Potency [2]?
The Potency was “inactive”.

Which Potency [1] does the source give for Cc1cc(C)cc(OCC2CNC(=O)O2)c1 (centres undefined) here?
Its Potency is “inactive”.

And the Potency [2]?
The Potency was “inactive”.

For C[N+]12CCC(CC1)C(OC(=O)C(O)(c1ccccc1)c1ccccc1)C2 (centres undefined), which Potency [1] is on record?
Its Potency is “inactive”.

What about the Potency [2] of the same compound?
The Potency was “inactive”.

For CCNC(=O)/C=C/c1cccc(Br)c1, which Potency [1] is on record?
Its Potency is “inactive”.

What about the Potency [2] of the same compound?
The Potency was “inactive”.

For CC(=O)NC(=O)c1ccccc1O, which Potency [1] is on record?
The Potency was “inactive”.

And the Potency [2]?
Its Potency is “inactive”.

Which results are given for CC(=C(CCOC(=O)C(C)C)SSC(CCOC(=O)C(C)C)=C(C)N(C=O)Cc1cnc(C)nc1N)N(C=O)Cc1cnc(C)nc1N?
Potency [1]: inactive; Potency [2]: inactive

Which Potency [1] does the source give for CCOc1cc(OCC)c(C(=O)CCC(=O)O)cc1OCC here?
The Potency was “inactive”.

And the Potency [2]?
The Potency was “inactive”.

Which Potency [1] does the source give for N#C/C(=C1\SCC(c2ccccc2Cl)S1)n1ccnc1 (centres undefined) here?
The Potency was “inactive”.

And the Potency [2]?
Its Potency is “inactive”.

Which results are given for COc1cc(N)c(Cl)cc1C(=O)NC1CCN(Cc2ccccc2)CC1?
Potency [1]: inactive; Potency [2]: inactive

With CCC(CC)(CC(=O)Nc1cccc(/C=C/c2nc(C3CCC3)cs2)c1)C(=O)O as the compound, how does the Potency [1] read?
The Potency was “inactive”.

And the Potency [2]?
The Potency was “inactive”.

For CC(=O)OCC1=C(C(=O)O)N2C(=O)[C@@H](NC(=O)CSc3ccncc3)[C@H]2SC1, which Potency [1] is on record?
The Potency was “inactive”.

And the Potency [2]?
Its Potency is “inactive”.

For CC[N+](C)(CC)CCOC(=O)C(O)(c1ccccc1)C1CCCCC1 (centres undefined), which Potency [1] is on record?
The Potency was “inactive”.

What about the Potency [2] of the same compound?
The Potency was “inactive”.

With COc1cc(C(=O)NCc2ccc(OCCN(C)C)cc2)cc(OC)c1OC as the compound, how does the Potency [1] read?
Its Potency is “inactive”.

What about the Potency [2] of the same compound?
The Potency was “inactive”.

Which Potency [1] does the source give for C[C@H]1[C@H]2CC[C@H]3[C@@H]4CC=C5C[C@@H](N(C)C)CC[C@]5(C)[C@H]4CC[C@]23CN1C here?
Its Potency is “inactive”.

What about the Potency [2] of the same compound?
The Potency was “inactive”.

Which Potency [1] does the source give for CO[C@H]1C=CO[C@@]2(C)Oc3c(C)c(O)c4c(O)c(c(/C=N/N5CCN(C)CC5)c(O)c4c3C2=O)NC(=O)/C(C)=C\C=C[C@H](C)[C@H](O)[C@@H](C)[C@@H](O)[C@@H](C)[C@H](OC(C)=O)[C@@H]1C here?
Its Potency is “inactive”.

And the Potency [2]?
The Potency was “inactive”.

With O=C(O)CCNC(=O)c1ccccc1 as the compound, how does the Potency [1] read?
Its Potency is “inactive”.

And the Potency [2]?
Its Potency is “inactive”.

For CN1CCN(C2=Nc3cc(F)ccc3Cc3ccccc32)CC1, which Potency [1] is on record?
The Potency was “inactive”.

What about the Potency [2] of the same compound?
The Potency was “inactive”.

What does the source list for C=C[C@@]1(C)CC(=O)[C@]2(O)[C@@]3(C)[C@@H](O)CCC(C)(C)[C@@H]3[C@H](O)[C@H](OC(C)=O)[C@@]2(C)O1?
Potency [1]: inactive; Potency [2]: inactive; Potency [3]: inactive; Potency [4]: inactive; Potency [5]: inactive; Potency [6]: inactive; Potency [7]: inactive

With CC(=O)OCC(=O)[C@H]1CC[C@H]2[C@@H]3CCC4=CC(=O)CC[C@]4(C)[C@H]3CC[C@]12C as the compound, how does the Potency [1] read?
Its Potency is “inactive”.

What about the Potency [2] of the same compound?
Its Potency is “inactive”.
